The results in this text go back to PubChem BioAssay.

Molecules are shown by their SMILES.

Experiment [1] deals with Human papillomavirus type 1a protein E7 (residues 44-93). The experiment is described as follows: small molecules binding HPV E7 44-93 – biochemical, small-molecule microarray, residues 44-93, 635 nm fluorescence, primary screen (AID 1108).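 Note: E7 fragment applied at 1 µg/mL in TBST for 1 h at 4 C; score combines spot fluorescence with its signal to noise ratio.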 Conditions: fluorescence 635 nm, higher = more signal.
Experiment [2] is described as follows: hepatitis C replication reporter changes, two-sided – Huh7 cells, luciferase reporter, HCV replication inhibitor project, primary screen (AID 1109).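 Note: huh7 hepatoma cells harbouring a luciferase neomycin HCV replicon reporter; luciferase luminescence as measure of HCV replicon replication; test concentration not given here.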 Conditions: Huh7 HCV replicon luciferase reporter, 48 h; higher = more signal. On the technique in general: Reporter assays use an easily measured gene product as a stand-in for the process of interest.
In experiment [3] the target is Left-right determination factor 2 (Homo sapiens) (UniProt O00292). Description: small molecules binding LEFTY2 protein – biochemical, small-molecule microarray, 635 nm fluorescence scan, primary screen (AID 1110). As to conditions: higher = more signal.
Experiment [4] addresses Calmodulin-1 (Homo sapiens) (UniProt P0DP23). Description: small molecules binding calmodulin-1 with EGTA – biochemical, small-molecule microarray, Cy5-labelled CALM1, profiling panel (AID 1111).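 Note: labelled calmodulin applied in Tris saline Tween buffer holding calcium plus EGTA and DTT.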 As to conditions: Cy5-CALM1 binding fluorescence, higher = more signal.
Experiment [5] has the same target. Description: small molecules binding Ca-loaded calmodulin-1 – biochemical, small-molecule microarray, Cy5-labelled CALM1, plus calcium, artefact control for SMM control-protein annotation, profiling panel (AID 1112).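 Note: score merges spot fluorescence with signal to noise from triplicate slides.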 Conditions: Cy5-CALM1 binding fluorescence, higher = more signal.
A short description of experiment [6]: probe aWnt5a binding to arrayed compounds – biochemical, biotinylated probe, 635/667 nm fluorescence, primary screen (AID 1113).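 Note: score merges 667 nm fluorescence intensity with signal-to-noise per printed feature.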 As to conditions: small-molecule microarray, higher = more signal.
Experiment [7] can be described thus: probe aShh binding to arrayed compounds – biochemical, biotinylated probe, 635/667 nm fluorescence, primary screen (AID 1114).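 Note: probe is biotin-labelled aShh protein from a stem cell growth factor screen; measures binding of labelled protein to compounds printed on the slide; score merges feature fluorescence at 667 nm with signal-to-noise.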 Conditions: small-molecule microarray, higher = more signal.
Experiment [8] is described as follows: probe aNog binding to arrayed compounds – biochemical, biotinylated probe, 635/667 nm fluorescence, primary screen (AID 1115).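 Note: probe is biotinylated aNog protein used at 0.15 µg/mL for 1 h at 4 C; z-score combines 667 nm fluorescence of each spot with its signal to noise.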 As to conditions: small-molecule microarray, higher = more signal.
Experiment [9] deals with Torsin-1A-interacting protein 1 (Homo sapiens) (UniProt Q5JTV8). Description: compound microarray binding of lysate hLAP1 – cell lysate, small-molecule microarray, COS7 lysate, 635/667 nm fluorescence, primary screen (AID 1116). As to conditions: 635 nm fluorescence, higher = more signal.
Experiment [10] has as its target Alpha-bungarotoxin (Bungarus multicinctus) (UniProt P60615). The experiment is described as follows: compounds binding labelled alpha-BTX control protein – biochemical, small-molecule microarray, Alexa647 label, 635/667 nm fluorescence, artefact control for SMM control protein annotation, profiling panel (AID 1117). As to conditions: alpha-BTX-A647 binding fluorescence, higher = more signal.

Alpha-bungarotoxin (Bungarus multicinctus), sequence (P60615 whole entry, looked up): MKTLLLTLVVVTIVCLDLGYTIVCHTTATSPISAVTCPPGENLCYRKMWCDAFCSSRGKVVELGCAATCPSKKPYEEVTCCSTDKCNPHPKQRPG
Torsin-1A-interacting protein 1 (Homo sapiens), sequence (Q5JTV8 whole entry, looked up): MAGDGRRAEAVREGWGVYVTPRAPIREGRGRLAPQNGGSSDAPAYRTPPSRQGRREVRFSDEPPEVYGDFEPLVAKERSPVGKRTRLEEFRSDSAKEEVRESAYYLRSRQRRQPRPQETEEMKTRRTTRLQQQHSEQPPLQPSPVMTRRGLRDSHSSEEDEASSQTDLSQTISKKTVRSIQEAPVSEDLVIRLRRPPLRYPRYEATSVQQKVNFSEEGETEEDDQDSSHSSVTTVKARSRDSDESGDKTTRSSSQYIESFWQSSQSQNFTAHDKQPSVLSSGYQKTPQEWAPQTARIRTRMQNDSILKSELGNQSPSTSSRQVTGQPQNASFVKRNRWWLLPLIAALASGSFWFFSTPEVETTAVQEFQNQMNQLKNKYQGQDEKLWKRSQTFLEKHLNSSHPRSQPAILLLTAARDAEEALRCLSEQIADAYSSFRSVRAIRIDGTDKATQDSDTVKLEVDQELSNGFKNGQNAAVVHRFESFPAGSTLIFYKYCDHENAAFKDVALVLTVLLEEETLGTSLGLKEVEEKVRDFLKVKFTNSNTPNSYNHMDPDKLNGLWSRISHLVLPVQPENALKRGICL
Left-right determination factor 2 (Homo sapiens), sequence (O00292 whole entry, looked up): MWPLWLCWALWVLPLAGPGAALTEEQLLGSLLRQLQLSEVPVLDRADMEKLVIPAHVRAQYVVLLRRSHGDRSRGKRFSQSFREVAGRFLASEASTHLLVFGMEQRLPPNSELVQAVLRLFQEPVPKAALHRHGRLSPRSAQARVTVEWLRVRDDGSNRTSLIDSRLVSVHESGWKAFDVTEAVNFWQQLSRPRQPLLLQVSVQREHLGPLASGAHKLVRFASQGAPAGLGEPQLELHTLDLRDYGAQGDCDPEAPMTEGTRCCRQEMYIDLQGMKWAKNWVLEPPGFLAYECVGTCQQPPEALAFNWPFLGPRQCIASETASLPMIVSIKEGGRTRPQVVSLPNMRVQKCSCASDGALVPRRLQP

On to `C=CCC(OC(C)=O)[C@@H]1[C@@H](N(Cc2ccc(-c3ccccc3)cc2)C(=O)c2ccc(C)cc2)c2cc(OCCCO)ccc2N1C(=O)c1ccc2ccccc2c1` (stereo not given in full), for which the composite z-score in experiment [1] was -0.129; in [3], -0.103; in [4] it was 0.0626; in experiment [5], 0.235; in experiment [6], -0.0222; in [7] it was -0.17. Further, the values for the composite z-score in experiment [8], in experiment [9] and in experiment [10] were -0.448, 0.202 and 0.408, respectively. The same compound displayed a z-score in [2] of -0.33.
Consider `CC(C)c1ccc(NN2C(C(O)C(C)C)C=CC3C(=O)N(c4ccccc4)C(=O)C32)cc1` (stereo not given), for which the composite z-score in [1] was 0.713; in experiment [3], 0.136; in experiment [4], 2.1; in [5], 0.721; in [6], 0.168; in experiment [7], 0.998. Moreover, the composite z-score is 1.8 in [8], 0.817 in experiment [9] and 1.49 in experiment [10]. For the same compound, the z-score in experiment [2] is 2.43.
For `CN(C)CCCCNC(=O)[C@H]1C[C@H]2C(=O)NCC(=O)N2[C@H]1c1cccc(OCCO)c1`, the composite z-score in experiment [1] is -0.433; in experiment [3], -0.443; in experiment [4], 0.0097; in experiment [5] it was 0.706; in experiment [6], -0.0685; in experiment [7] it was -0.285. Besides, the composite z-score in experiment [8] was -0.437; in experiment [9] it was 0.668; in experiment [10], -0.115. In experiment [2], the z-score came to 0.195.
As to `Cc1ccc(S(=O)(=O)N2[C@@H](c3ccccc3)C(C(=O)O)=CC[C@H]2c2ccc(C#N)cc2)cc1`, the composite z-score in [1] was 1.24; in experiment [3] it was -0.145; in experiment [4], 0.302; in [5] it was -0.269; in experiment [6] it was 0.0267; in experiment [7], 0.385. The figures for the composite z-score in [8], in experiment [9] and in [10] were 0.823, 1.84 and 1.57, respectively. Moreover, in experiment [2], the z-score was -0.494.
As to `COCCOC(=O)N1C(=O)[C@@]2(c3cc(C#CC4(O)CCCCCC4)ccc31)[C@H](c1ccccc1OCCO)N1[C@H](c3ccccc3)[C@H](c3ccccc3)OC(=O)[C@H]1[C@@H]2C(=O)N1CCCCCCC1`, the composite z-score in experiment [1] was found to be 1.06; in experiment [3], 0.502; in experiment [4], 1.67; in experiment [5], 1.46; in experiment [6] it was 0.355; in experiment [7] it was 0.661. The composite z-score in experiment [8] was found to be 2.71; in experiment [9] it was 3.51; in [10], 1.49. In [2], the z-score was -2.28.
Turning to `CCCC[C@@H](O)C1=C(COC)Cn2c(=O)n(-c3ccccc3)c(=O)n2[C@H]1CO`, the composite z-score was -0.877 in [1]; -0.1 in experiment [3]; -0.97 in [4]; -0.694 in experiment [5]; -0.172 in experiment [6]; -0.2 in experiment [7]. In addition, the composite z-score in experiment [8] is 0.474; in [9], 0.0334; in experiment [10] it was -0.115. The same compound yielded a z-score in [2] of 1.36.
For the compound `CC(C)[Si](C#CCCCC#N)(O[C@H](c1ccccc1)c1cn([C@H](C)c2ccccc2)nn1)C(C)C`, the composite z-score in [1] is 1.21; in [3] it was 0.392; in experiment [4], -0.0129; in experiment [5], -0.0984; in experiment [6], -0.0924; in experiment [7], 0.318. Further, the composite z-score was -0.262 in experiment [8], 0.137 in [9] and 0.18 in experiment [10]. The compound further had a z-score in experiment [2] of -1.91.
As for `CC(C)C(=C=CC[C@@H](O)c1cccc(OCCO)c1)CCO`, the composite z-score in experiment [1] is 0.217; in experiment [3], 0.0381; in experiment [4] it was -0.203; in experiment [5], -0.136; in [6] it was -0.154; in experiment [7], -0.229. Moreover, the values for the composite z-score in experiment [8], in experiment [9] and in experiment [10] were -0.273, 0.393 and -0.529, respectively. This compound showed a z-score in experiment [2] of 0.13.
With `C=CCC(OC(C)=O)[C@@H]1[C@@H](N(Cc2cccc3ccccc23)C(=O)c2cccc3ccccc23)c2cc(OCCCO)ccc2N1C(=O)Cc1ccc2ccccc2c1` (stereo not given in full), the composite z-score is 0.281 in [1]; -0.277 in experiment [3]; -0.603 in experiment [4]; -0.177 in experiment [5]; -0.0685 in experiment [6]; -0.138 in experiment [7]. Moreover, the composite z-score in [8] is 0.255; in experiment [9], 0.0057; in experiment [10] it was -0.424. The z-score in [2] stood at 0.108.
On to `N#Cc1ccc(C(O)C2C=CC3C(=O)NC(=O)C3N2Nc2ccccn2)cc1` (stereo not given), for which the composite z-score in experiment [1] is 0.447; in [3], 0.286; in experiment [4], 0.2; in experiment [5], -0.272; in experiment [6] it was -0.178; in experiment [7] it was 0.151. Besides, the composite z-score in [8] was 0.287; in experiment [9], -0.298; in [10], 0.617. The compound further came in with a z-score in [2] of -0.676.
In the case of `O=C1NC(=O)C2C1C=CC(C(O)c1ccc(F)cc1)N2Nc1ccccn1` (stereo not given), the composite z-score is 0.164 in experiment [1]; -0.0392 in [3]; 0.0754 in [4]; -0.255 in experiment [5]; -0.124 in [6]; 0.0684 in experiment [7]. Also, the composite z-score in [8] amounted to 0.147; in experiment [9], 0.513; in experiment [10], 0.349. For the same compound, the z-score in [2] was found to be 0.305.
With `CC(C)C[C@H]1NC(=O)[C@H](Cc2ccccc2)NC(=O)[C@@]23C(=O)N[C@@H](Cc4ccccc4)C2[C@H](C)[C@@]2(C)O[C@H]2C3/C=C/C/C=C\CNC1=O` (stereo not given in full), the composite z-score is -0.361 in [1]; 0.431 in experiment [3]; -0.128 in experiment [4]; 0.263 in [5]; -0.096 in experiment [6]; -0.214 in [7]. For the same compound, the composite z-score in experiment [8] worked out at 0.3; in experiment [9], 0.765; in [10], 0.93. In experiment [2], the z-score was -2.09.
On to `CC(=O)c1ccc(C(O)C2C=CC3C(=O)NC(=O)C3N2Nc2ccc(Cl)cc2Cl)cc1` (stereo not given), for which the composite z-score was 0.18 in [1]; -0.16 in [3]; 0.594 in experiment [4]; 0.468 in [5]; -0.0161 in experiment [6]; 0.522 in [7]. Also, the composite z-score in experiment [8] worked out at 1.25; in experiment [9] it was 0.0338; in experiment [10], 0.186. The compound further came in with a z-score in experiment [2] of -0.38.
As for `COc1ccc([Si](C)(C)[C@H]2[C@H](CCO)O[C@@]3(C(=O)N(Cc4ccc(N5CCOC5=O)cc4)c4ccccc43)[C@@H]2C)cc1`, the composite z-score in [1] was 1.11; in experiment [3], -0.284; in experiment [4] it was 0.854; in [5], 0.455; in experiment [6], -0.12; in [7], 0.151. Further, the composite z-score in experiment [8] came out at 0; in [9] it was 0.248; in [10], 0.93. Also, the z-score in experiment [2] was -3.71.
As for `CCOC(=O)C[C@H]1[C@H](OC(=O)c2ccc(-c3ccccc3)cc2)[C@@H](NC(=O)c2ccc3ccccc3c2)c2cc(OCCCO)ccc2N1C(=O)c1ccccc1`, the composite z-score in experiment [1] was determined as 0.965; in experiment [3] it was 0.564; in experiment [4], 0.128; in experiment [5], 0.116; in experiment [6], 0.163; in experiment [7], 0.0637. Moreover, the composite z-score is 0.0395 in [8], 0.341 in experiment [9] and 0.509 in experiment [10]. In experiment [2], this compound yielded a z-score of -1.09.
For the compound `C=CC[C@]1(C(=O)N(C)C)COC(c2ccc(OCCCO)cc2)=N1`, the composite z-score is 0.326 in [1]; -0.616 in experiment [3]; 2.62 in experiment [4]; -0.372 in experiment [5]; -0.113 in experiment [6]; 0.334 in experiment [7]. Also, the results for the composite z-score in experiment [8], in [9] and in [10] were -0.246, 2.09 and 0.113, respectively. Further, the z-score in experiment [2] came to 1.55.
As to `COCCCNC(=O)[C@@H]1c2ccccc2C(=O)N(Cc2cc(C(F)(F)F)cc(C(F)(F)F)c2)[C@H]1c1ccc(CO)cc1`, the composite z-score is 0.0861 in [1]; -0.323 in experiment [3]; 0.0808 in [4]; 0.232 in experiment [5]; -0.105 in experiment [6]; 0.0091 in experiment [7]. Also, the composite z-score in [8] was 0.896; in [9] it was 0.208; in experiment [10], -0.543. For the same compound, the z-score in experiment [2] is -0.293.
